# Values joined by “and” are separate entries in the source; they are usually repeats but may differ in a detail not shown here. Identical values can stand only once. Results filed as inconclusive are left out. Active and inactive are the calls of the source. Rule for the calls, unless noted: active = hit-call score of the fitted dose curve at least 0.9, where 1 is the maximum; inactive = score below 0.9.
# Key:
# [1] = BSK_SAg_PBMCCytotoxicity: PBMC Cytotoxicity Assessment in the BioMAP Diversity Plus: SAg Assay (AID 2283093); settings: primary human HUVEC with PBMC;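 note: PBMC viability measured as Alamar Blue reduction fluorescence at 546/580 nm; fitted both ways against DMSO so a hit may be loss or gain of signal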
# Summary of the method: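 HUVEC/PBMC co-culture; PBMC exposed to chemical 1 h before SEB and TSST-1 activation (20 ng/mL each), incubated 90 h, then Alamar Blue 6 h, fluorescence 546/580 nm. Bidirectional fit versus DMSO baseline.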
# [2] = read-out: Interleukin-8 (IL8), CXCL8 (gene 3576); assay: BSK_SAg_IL8: BioMAP Diversity Plus: SAg Assay for Interleukin-8 (IL8) Biomarker Activity (AID 2283094); settings: primary human HUVEC with PBMC; actives raise or lower the signal
# Summary of the method: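 In this co-culture of human umbilical vein endothelium with peripheral blood mononuclear cells, IL-8 is assayed by ELISA at 24 h. DMSO serves as baseline for bidirectional curve fitting.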
# [3] = BSK_SAg_Proliferation: Cell Proliferation Assessment in the BioMAP Diversity Plus: SAg Assay (AID 2283095); settings: primary human HUVEC with PBMC;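 note: relative cell number as total protein by SRB absorbance in sub-confluent culture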
# Summary of the method: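 Readout is SRB-stained protein (560 nm) in a primary human HUVEC and PBMC co-culture; sub-confluent cultures are read at 96 h. Activity is fitted bidirectionally using DMSO as baseline.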
# [4] = BSK_SAg_SRB: Viability Assessment in the BioMAP Diversity Plus: SAg Assay (AID 2283096); settings: primary human HUVEC with PBMC;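 note: cells read one day after compound addition; hits may be either gain or loss of signal compared with DMSO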
# Summary of the method: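 Human umbilical vein endothelial cells co-cultured with PBMC, read 24 h after compound dosing. Total protein measured by sulforhodamine B staining (0.1% SRB after 10% TCA fixation, absorbance 560 nm); bidirectional fit versus DMSO baseline.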
# [5] = molecular target: human CYP19A1, CYP19A1 (gene 1588) (UniProt P11511); assay: NVS_ADME_hCYP19A1: NovaScreen (NVS) CYP450-related Enzyme Activity (ADME) Assay for human CYP19A1 (AID 2283098; active = hit-call score of the fitted dose curve at least 0.9, where 1 is the maximum;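 for AC50: potency for inhibitors seen as loss of fluorescent enzyme signal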)
# Experimental: NVS_ADME_hCYP19A1 is a biochemical, single-readout assay that uses extracted gene-proteins in a cell-free assay. Measurements were taken 0.5 hour after chemical dosing in a 384-well plate.NVS_ADME_hCYP19A1 is one of one assay component(s) measured or calculated from the NVS_ADME_hCYP19A1 assay. It is designed to make measurements of enzyme activity, a form of enzyme reporter, as detected with fluorescence intensity signals by Fluorescence technology.Data from the assay component NVS_ADME_hCYP19A1 was analyzed into 1 assay endpoint. This assay endpoint, NVS_ADME_hCYP19A1, was analyzed in the positive analysis fitting direction relative to Acetonitrile as the negative control and baseline of activity. Using a type of enzyme reporter, loss-of-signal activity can be used to understand changes in the enzymatic activity as they relate to the gene CYP19A1. Furthermore, this assay endpoint can be referred to as a primary readout, because this assay has produced multiple assay endpoints where this one serves a enzymatic activity function. To generalize the intended target to other relatable targets, this assay endpoint is annotated to the cyp intended target family, where the subfamily is steroidogenesis-related. […]
# [6] = molecular target: human CYP1A2, CYP1A2 (gene 1544) (UniProt P05177); assay: NVS_ADME_hCYP1A2: NovaScreen (NVS) CYP450-related Enzyme Activity (ADME) Assay for human CYP1A2 (AID 2283102; active = hit-call score of the fitted dose curve at least 0.9, where 1 is the maximum;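 for AC50: potency for inhibition since loss of fluorescence marks reduced CYP1A2 activity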)
# Summary of the method: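 Fluorescence-intensity enzyme activity read-out, taken 0.5 h post-dosing, using insect-cell-derived recombinant CYP1A2 and specific fluorescent substrate. Acetonitrile served as negative control/baseline. Single-concentration duplicate screen at 10 uM, then concentration-response follow-up.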
# [7] = molecular target: Cytochrome P450 2C18 (Homo sapiens) (UniProt P33260); assay: NVS_ADME_hCYP2C18: NovaScreen (NVS) CYP450-related Enzyme Activity (ADME) Assay for human CYP2C18 (AID 2283103)
# Summary of the method: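 Cell-free recombinant human CYP2C18 with fluorogenic substrate; fluorescence intensity read 0.5 h after dosing. Single-point screen at 10 uM in duplicate, then concentration-response up to 20 uM; loss of signal fitted against acetonitrile baseline.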
# [8] = molecular target: human CYP2D6, CYP2D6 (gene 1565) (UniProt P10635); assay: NVS_ADME_hCYP2D6: NovaScreen (NVS) CYP450-related Enzyme Activity (ADME) Assay for human CYP2D6 (AID 2283107; active = hit-call score of the fitted dose curve at least 0.9, where 1 is the maximum)
# Summary of the method: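 Fluorescence intensity read 1 h post-dosing; insect-cell-expressed recombinant protein with fluorogenic substrate, no cells. Activity is scored as signal loss relative to acetonitrile baseline, first at a single 10 uM concentration in duplicate, then as concentration series for confirmed actives.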
# [9] = molecular target: human CYP2C9, CYP2C9 (gene 1559) (UniProt P11712); assay: NVS_ADME_hCYP2C9: NovaScreen (NVS) CYP450-related Enzyme Activity (ADME) Assay for human CYP2C9 (AID 2283108; active = hit-call score of the fitted dose curve at least 0.9, where 1 is the maximum)
# Experimental: NVS_ADME_hCYP2C9 is a biochemical, single-readout assay that uses extracted gene-proteins from SF9 in a cell-free assay. Measurements were taken 0.75 hour after chemical dosing in a 96-well plate.NVS_ADME_hCYP2C9 is one of one assay component(s) measured or calculated from the NVS_ADME_hCYP2C9 assay. It is designed to make measurements of enzyme activity, a form of enzyme reporter, as detected with fluorescence intensity signals by Fluorescence technology.Data from the assay component NVS_ADME_hCYP2C9 was analyzed into 1 assay endpoint. This assay endpoint, NVS_ADME_hCYP2C9, was analyzed in the positive analysis fitting direction relative to Acetonitrile as the negative control and baseline of activity. Using a type of enzyme reporter, loss-of-signal activity can be used to understand changes in the enzymatic activity as they relate to the gene CYP2C9. Furthermore, this assay endpoint can be referred to as a primary readout, because this assay has produced multiple assay endpoints where this one serves a enzymatic activity function. To generalize the intended target to other relatable targets, this assay endpoint is annotated to the cyp intended target family, where the subfamily is xenobiotic metabolism. […]
# [10] = molecular target: human CYP2B6, CYP2B6 (gene 1555) (UniProt P20813); assay: NVS_ADME_hCYP2B6: NovaScreen (NVS) CYP450-related Enzyme Activity (ADME) Assay for human CYP2B6 (AID 2283101; active = hit-call score of the fitted dose curve at least 0.9, where 1 is the maximum)
# Summary of the method: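 Recombinant human CYP2B6 with fluorogenic substrate, read by fluorescence intensity 1 h after dosing. Primary screen in duplicate at 10 uM, actives followed in concentration series; signal loss relative to acetonitrile control.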
# Chain of human CYP2C9, CYP2C9 (gene 1559) (P11712 whole entry, looked up): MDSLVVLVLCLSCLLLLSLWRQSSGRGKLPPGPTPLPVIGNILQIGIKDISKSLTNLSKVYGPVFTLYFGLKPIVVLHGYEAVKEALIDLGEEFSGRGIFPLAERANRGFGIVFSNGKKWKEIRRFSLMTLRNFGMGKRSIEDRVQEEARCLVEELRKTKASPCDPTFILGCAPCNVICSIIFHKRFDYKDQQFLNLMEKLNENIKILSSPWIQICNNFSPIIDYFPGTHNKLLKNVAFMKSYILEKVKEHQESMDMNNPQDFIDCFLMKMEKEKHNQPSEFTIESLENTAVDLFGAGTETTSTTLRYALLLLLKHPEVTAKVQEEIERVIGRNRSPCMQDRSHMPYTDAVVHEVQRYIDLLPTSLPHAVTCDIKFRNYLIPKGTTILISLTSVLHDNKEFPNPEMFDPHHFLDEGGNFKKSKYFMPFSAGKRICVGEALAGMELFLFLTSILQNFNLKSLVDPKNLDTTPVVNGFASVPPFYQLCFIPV
# Chain of human CYP19A1, CYP19A1 (gene 1588) (P11511 whole entry, looked up): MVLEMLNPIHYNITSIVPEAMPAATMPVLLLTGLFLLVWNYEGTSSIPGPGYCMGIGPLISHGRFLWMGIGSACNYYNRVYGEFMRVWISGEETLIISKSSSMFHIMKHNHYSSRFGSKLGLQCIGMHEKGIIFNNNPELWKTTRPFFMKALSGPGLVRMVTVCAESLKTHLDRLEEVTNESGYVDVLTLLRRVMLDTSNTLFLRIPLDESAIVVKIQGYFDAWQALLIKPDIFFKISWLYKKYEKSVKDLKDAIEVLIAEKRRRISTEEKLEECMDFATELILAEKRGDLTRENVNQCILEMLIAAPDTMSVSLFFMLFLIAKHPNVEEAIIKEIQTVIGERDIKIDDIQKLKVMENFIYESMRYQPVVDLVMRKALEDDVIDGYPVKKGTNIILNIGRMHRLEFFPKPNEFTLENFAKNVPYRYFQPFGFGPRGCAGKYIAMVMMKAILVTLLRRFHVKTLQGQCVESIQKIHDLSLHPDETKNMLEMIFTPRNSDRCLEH
# Chain of human CYP1A2, CYP1A2 (gene 1544) (P05177 whole entry, looked up): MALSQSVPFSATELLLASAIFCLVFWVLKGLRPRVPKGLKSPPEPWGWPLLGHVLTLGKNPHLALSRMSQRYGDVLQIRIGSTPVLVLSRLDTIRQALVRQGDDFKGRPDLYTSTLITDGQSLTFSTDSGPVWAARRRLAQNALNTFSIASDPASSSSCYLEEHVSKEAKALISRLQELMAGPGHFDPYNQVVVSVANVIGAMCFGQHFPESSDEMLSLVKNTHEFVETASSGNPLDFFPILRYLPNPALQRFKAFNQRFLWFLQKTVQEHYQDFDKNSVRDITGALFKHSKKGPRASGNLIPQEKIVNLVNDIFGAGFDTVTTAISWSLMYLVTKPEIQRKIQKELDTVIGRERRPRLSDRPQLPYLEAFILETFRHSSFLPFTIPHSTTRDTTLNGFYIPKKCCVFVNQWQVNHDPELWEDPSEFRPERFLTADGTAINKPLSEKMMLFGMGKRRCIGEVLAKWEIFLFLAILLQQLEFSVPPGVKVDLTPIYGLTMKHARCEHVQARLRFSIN
# Chain of Cytochrome P450 2C18 (Homo sapiens) (P33260 whole entry, looked up): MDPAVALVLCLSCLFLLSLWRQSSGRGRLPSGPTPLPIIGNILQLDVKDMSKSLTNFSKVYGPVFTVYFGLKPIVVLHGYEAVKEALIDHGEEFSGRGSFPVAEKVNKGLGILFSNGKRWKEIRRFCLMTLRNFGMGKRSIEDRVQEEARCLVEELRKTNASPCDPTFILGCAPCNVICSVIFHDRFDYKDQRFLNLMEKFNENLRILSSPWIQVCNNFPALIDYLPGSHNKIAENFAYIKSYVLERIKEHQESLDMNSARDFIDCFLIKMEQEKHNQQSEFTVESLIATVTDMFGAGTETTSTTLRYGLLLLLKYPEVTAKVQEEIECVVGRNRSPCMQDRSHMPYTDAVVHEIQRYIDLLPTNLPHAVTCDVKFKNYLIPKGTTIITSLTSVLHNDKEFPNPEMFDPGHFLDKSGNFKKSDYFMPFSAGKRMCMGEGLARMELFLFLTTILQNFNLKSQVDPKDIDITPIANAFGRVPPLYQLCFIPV
# Chain of human CYP2D6, CYP2D6 (gene 1565) (P10635 whole entry, looked up): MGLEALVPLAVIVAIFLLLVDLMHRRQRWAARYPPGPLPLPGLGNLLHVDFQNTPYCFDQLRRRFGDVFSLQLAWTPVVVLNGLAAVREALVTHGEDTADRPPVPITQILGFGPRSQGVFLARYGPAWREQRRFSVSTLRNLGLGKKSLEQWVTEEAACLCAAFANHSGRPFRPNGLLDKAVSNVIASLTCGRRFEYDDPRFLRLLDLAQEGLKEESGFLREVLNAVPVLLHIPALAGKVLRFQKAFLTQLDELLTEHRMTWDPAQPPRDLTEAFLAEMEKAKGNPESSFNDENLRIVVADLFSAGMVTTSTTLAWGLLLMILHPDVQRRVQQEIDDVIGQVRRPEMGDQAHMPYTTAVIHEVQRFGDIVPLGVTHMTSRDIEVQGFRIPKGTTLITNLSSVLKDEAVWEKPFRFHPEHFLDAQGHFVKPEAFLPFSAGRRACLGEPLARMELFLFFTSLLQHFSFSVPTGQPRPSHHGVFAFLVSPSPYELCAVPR
# Chain of human CYP2B6, CYP2B6 (gene 1555) (P20813 whole entry, looked up): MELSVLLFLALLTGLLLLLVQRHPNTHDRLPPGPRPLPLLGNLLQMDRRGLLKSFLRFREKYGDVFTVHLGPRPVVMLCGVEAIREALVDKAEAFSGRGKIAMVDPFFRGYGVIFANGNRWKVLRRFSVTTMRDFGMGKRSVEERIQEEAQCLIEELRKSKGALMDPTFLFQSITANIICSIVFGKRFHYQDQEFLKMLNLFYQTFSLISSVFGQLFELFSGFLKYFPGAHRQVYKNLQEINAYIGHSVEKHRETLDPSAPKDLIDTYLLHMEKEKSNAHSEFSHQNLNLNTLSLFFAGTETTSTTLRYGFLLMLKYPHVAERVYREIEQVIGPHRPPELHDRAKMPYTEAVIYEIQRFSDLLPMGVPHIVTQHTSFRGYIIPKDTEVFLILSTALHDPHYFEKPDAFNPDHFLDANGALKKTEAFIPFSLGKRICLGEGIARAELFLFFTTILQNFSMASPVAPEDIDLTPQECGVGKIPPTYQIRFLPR
smiles,measurement,setting,value
COc1ccccc1N,outcome,[1],inactive
same,outcome,[2],inactive
same,outcome,[3],inactive
same,outcome,[4],inactive
O=C(CCl)NCO,outcome,[1],inactive
same,outcome,[2],inactive
same,outcome,[3],inactive
same,outcome,[4],inactive
CCN(CC)C(=O)C(Cl)=C(C)OP(=O)(OC)OC,outcome,[1],inactive
same,outcome,[2],inactive
same,outcome,[3],inactive
same,outcome,[4],inactive
CCCCCCCCCCCCc1cccc(S(=O)(=O)O)c1,outcome,[1],inactive
same,outcome,[2],inactive
same,outcome,[3],inactive
same,outcome,[4],inactive
N#Cc1cccnc1,outcome,[2],inactive
same,outcome,[3],inactive
same,outcome,[4],inactive
OC(Cc1ccccc1Cl)(Cn1[nH]cnc1=S)C1(Cl)CC1 (stereo unspecified),AC50,[2],3.97 µM (active)
same,AC50,[3],20 µM (active)
same,outcome,[4],inactive
CCC(C)(C#N)N=NC(C)(C#N)CC (stereo unspecified),outcome,[2],inactive
same,outcome,[3],inactive
same,outcome,[4],inactive
CC(C)=CC1C(C(=O)OCc2cccc(Oc3ccccc3)c2)C1(C)C (stereo unspecified),outcome,[2],inactive
same,AC50,[3],26.3 µM (active)
same,AC50,[4],24.9 µM (active)
O=C1c2ccccc2C(=O)C1C(=O)C(c1ccccc1)c1ccc(Cl)cc1 (stereo unspecified),AC50,[5],5.08 µM (active)
Oc1c(Cl)cc(Cl)cc1Cl,outcome,[2],inactive
same,outcome,[3],inactive
same,outcome,[4],inactive
C[C@]12CC[C@@H](O)C[C@@H]1CC[C@@H]1[C@@H]2CC[C@]2(C)C(=O)CC[C@@H]12,outcome,[2],inactive
same,outcome,[3],inactive
same,outcome,[4],inactive
COCC(=O)N(c1c(C)cccc1C)[C@H](C)C(=O)OC,outcome,[2],inactive
same,outcome,[3],inactive
same,outcome,[4],inactive
CCOCn1c(-c2ccc(Cl)cc2)c(C#N)c(Br)c1C(F)(F)F,AC50,[6],1.35 µM (active)
CC(C)(COCC1CO1)COCC1CO1 (stereo unspecified),outcome,[2],inactive
same,AC50,[3],36.7 µM (active)
same,outcome,[4],inactive
O=C(Cc1ccccc1)OCCc1ccccc1,outcome,[2],inactive
same,outcome,[3],inactive
same,outcome,[4],inactive
CC(C=O)Cc1ccc2c(c1)OCO2 (stereo unspecified),outcome,[2],inactive
same,outcome,[3],inactive
same,outcome,[4],inactive
CC1(C)[C@H](C(=O)O[C@H](C#N)c2cccc(Oc3ccccc3)c2)[C@@H]1/C=C(\Cl)C(F)(F)F,outcome,[2],inactive
same,AC50,[3],17.1 µM (active) and 3.97 µM (active)
same,outcome,[4],inactive
same,AC50,[7],0.951 µM (active)
O=[N+]([O-])c1cccc2ccccc12,outcome,[2],inactive
same,outcome,[3],inactive
same,outcome,[4],inactive
N#CCCC(Br)(C#N)CBr (stereo unspecified),AC50,[2],20 µM (active)
same,AC50,[3],1.12 µM (active)
same,AC50,[4],11.5 µM (active)
same,AC50,[8],3.08 µM (active)
CCOP(=O)(OCC)OC(=CCl)c1ccc(Cl)cc1Cl,outcome,[2],inactive
same,outcome,[3],inactive
same,outcome,[4],inactive
O=[N+]([O-])c1ccc(Nc2ccccc2)cc1,outcome,[2],inactive
same,outcome,[3],inactive
same,outcome,[4],inactive
c1ccc2sc(SNC3CCCCC3)nc2c1,outcome,[2],inactive
same,AC50,[3],29.2 µM (active)
same,outcome,[4],inactive
O=C(O)C1(c2ccc3c(c2)OC[C@H](Cc2ccc(-c4ccccc4)cc2)[C@H]3O)CCCC1,AC50,[2],24.6 µM (active)
same,AC50,[3],16.7 µM (active)
same,AC50,[4],27.3 µM (active)
COC(=O)Nc1cccc(OC(=O)Nc2cccc(C)c2)c1,outcome,[6],inactive
Oc1ccc(Cc2ccc(O)cc2)cc1,outcome,[2],inactive
same,outcome,[3],inactive
same,outcome,[4],inactive
same,AC50,[9],0.321 µM (active)
CC(C)(C)c1ccccc1O,outcome,[2],inactive
same,outcome,[3],inactive
same,outcome,[4],inactive
same,outcome,[10],inactive
CCOP(=S)(OCC)OP(=S)(OCC)OCC,AC50,[2],36 µM (active)
same,AC50,[3],20 µM (active)
same,outcome,[4],inactive
Cc1ccc2nc3sc(=O)sc3nc2c1,outcome,[2],inactive
same,AC50,[3],7.93 µM (active)
same,AC50,[4],5 µM (active)
Cc1cccc(OP(=O)(Oc2cccc(C)c2)Oc2cccc(C)c2)c1,outcome,[2],inactive
same,outcome,[3],inactive
same,outcome,[4],inactive
CCOC(=O)C(SP(=S)(OC)OC)c1ccccc1 (stereo unspecified),outcome,[2],inactive
same,AC50,[3],35.3 µM (active)
same,outcome,[4],inactive
Oc1cccc(-c2ccccc2)c1,outcome,[2],inactive
same,AC50,[3],20 µM (active)
same,AC50,[4],20 µM (active)
O=S(=O)(c1ccc(Cl)cc1)c1cc(Cl)c(Cl)cc1Cl,outcome,[2],inactive
same,AC50,[3],10.8 µM (active)
same,outcome,[4],inactive
OC(Cc1ccccc1Cl)(Cn1cncn1)C1(Cl)CC1 (stereo unspecified),outcome,[2],inactive
same,outcome,[3],inactive
same,outcome,[4],inactive
O=c1nc(O)n(Cl)c(=O)n1Cl,outcome,[5],inactive
Cc1cc(Cl)ccc1OC(C)C(=O)O (stereo unspecified),outcome,[2],inactive
same,outcome,[3],inactive
same,outcome,[4],inactive
Cc1cc(C(C)(C)c2ccc(O)c(C)c2)ccc1O,outcome,[2],inactive
same,AC50,[3],18.2 µM (active)
same,outcome,[4],inactive
same,AC50,[9],0.942 µM (active)
CCCCN(CCCC)C(=S)[S-].CCCCN(CCCC)C(=S)[S-].[Ni+2],outcome,[2],inactive
same,outcome,[3],inactive
same,outcome,[4],inactive
O=S(=O)(C(Cl)(Cl)Cl)C(Cl)(Cl)Cl,AC50,[2],1.79 µM (active)
same,AC50,[3],0.798 µM (active)
same,AC50,[4],3.74 µM (active)
Cc1ccc(OP(=O)(Oc2ccc(C)cc2C)Oc2ccc(C)cc2C)c(C)c1,AC50,[2],4.7 µM (active)
same,AC50,[3],12.9 µM (active)
same,AC50,[4],20 µM (active)
CCOC(=O)CC(=O)CCl,AC50,[2],9.73 µM (active)
same,AC50,[3],16.2 µM (active)
same,outcome,[4],inactive

# Reference: PubChem BioAssay (EPA / NIEHS)
